Only some compounds are listed: those with a hit (about 7.3% of all), similar ones and a draw of the others.
HEK293 tox – cytotoxic compounds in HEK 293 cells; HEK 293 viability, ATP luminescence (CellTiter-Glo), 48-72 h; Potency, µM (top dose mostly 115 µM), without a hit: at the highest dose activity change, negative = cytotoxicity, most hits filed as inhibitors; 6.6% of 94,000 active; further: potency means the concentration at half of the fitted maximal effect; nearly all actives have a fitted effect of over 60% in size
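Luminescence from cellular ATP, measured with CellTiter-Glo, indicates HEK 293 viability. Cells plated at 250 cells/well are treated with compound for 48 or 72 hr at 37 degree Celsius before reagent addition.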
FLuc inh – blocks purified firefly luciferase enzyme activity | 2.5% of 76,000 active | Potency, µM (doses to about 115 µM), actives largely listed as inhibitors | purified P. pyralis luciferase, luminescence, biochemical | P08659; further: potency means the concentration at half of the fitted maximal effect; nearly all actives have a fitted effect of over 65% in size
Target sequence (P08659 whole entry, looked up): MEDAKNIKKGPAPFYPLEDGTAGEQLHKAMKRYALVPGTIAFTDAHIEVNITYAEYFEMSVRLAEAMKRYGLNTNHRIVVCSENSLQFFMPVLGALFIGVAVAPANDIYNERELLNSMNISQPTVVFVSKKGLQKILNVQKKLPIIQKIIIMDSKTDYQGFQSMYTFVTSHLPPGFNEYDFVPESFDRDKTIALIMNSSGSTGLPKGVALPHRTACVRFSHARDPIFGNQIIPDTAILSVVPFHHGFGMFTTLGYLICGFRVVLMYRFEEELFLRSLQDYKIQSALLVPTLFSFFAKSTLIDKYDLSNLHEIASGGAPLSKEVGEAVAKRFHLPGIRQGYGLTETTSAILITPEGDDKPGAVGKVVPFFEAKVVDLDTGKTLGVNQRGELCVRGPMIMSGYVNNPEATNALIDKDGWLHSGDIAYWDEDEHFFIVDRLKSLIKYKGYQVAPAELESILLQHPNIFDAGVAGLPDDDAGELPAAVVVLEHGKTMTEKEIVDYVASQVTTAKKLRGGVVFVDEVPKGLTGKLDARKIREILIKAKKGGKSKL
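Biochemical qHTS: compound (6-point titration) added to 10uM D-luciferin plus 10uM ATP in Tris acetate pH 7.5 buffer with Mg, Tween-20 and BSA, then purified enzyme at 10nM; light output imaged.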
SNCA expr inh – SNCA gene expression inhibition | HEK-293 SNCA-luciferase knock-in, luminescence, 24 h | Potency, µM (top dose mostly 57.2 µM), inactives show at the highest dose activity change, negative = inhibition, actives largely listed as inhibitors | 0.17% of 140,000 active;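 further: potency means the concentration at half of the fitted maximal effect; plate controls were DMSO cells for no effect and cell-free wells for full effect; nearly all actives have a fitted effect of over 45% in size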
SNCA viab count – reduces viability of HEK-293 SNCA reporter cells; HEK-293-SNCA-luc viability, GF-AFC fluorescence, 24 h; Potency, µM (doses to about 57.1 µM), for inactives: at the top dose activity change, negative = cytotoxicity, usual class: cytotoxic; 0.12% of 150,000 active; AID 1671193;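 further: potency means the concentration at half of the fitted maximal effect; 0% = DMSO-treated cells and -100% = medium-only wells without cells; nearly all actives have a fitted effect of over 30% in size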
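Cytotoxicity counterscreen: after 24 h compound treatment of genome-edited SNCA-luciferase HEK-293 cells, live-cell protease substrate GF-AFC read by fluorescence after 30 min; activity scaled between DMSO (0%) and medium-only (-100%), curves Hill-fitted.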
IP6K1 inhibitor – inhibitors of human IP6K1 | activity change, % (series mostly up to about 58 µM) | IP6K1 kinase, ADP-Glo luminescence, 2 h; stronger effect = lower value | 0.81% of 140,000 active | AID 1645851 | Q92551; in the data active means activity change below about -25%
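ADP-Glo luminescence measures ADP made by human IP6K1 during a 2 h RT reaction with ATP/IP6 (mix at 1.3 mM/130 uM); top library doses 57.5 and 19.1 uM final.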
3T3 cytotox – NIH 3T3 cell cytotoxicity; NIH 3T3 viability, CellTiter-Glo ATP luminescence, 48-72 h; Potency, µM (titrated, usually from 96.7 µM), without a hit: at the top dose activity change, negative = cytotoxicity, hits mostly inhibitors; 4.3% of 94,000 active; further: potency means the concentration at half of the fitted maximal effect; nearly all actives have a fitted effect of over 55% in size
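Cells were seeded at 400 per well, treated with pin-transferred compound, and kept 48 or 72 hr at 37 °C before CellTiter-Glo addition and luminescence imaging of cellular ATP.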
IP6K1 inh cnf – human IP6K1 inhibition, confirmatory; shares compounds with IP6K1 inhibitor; recombinant IP6K1 kinase, ADP-Glo luminescence, 2 h; Potency, µM (top dose mostly 49 µM), for the others: top-dose activity change, negative = inhibition, usual class: inhibitors; 13% of 1,200 active; further: potency means the concentration at half of the fitted maximal effect; nearly all actives have a fitted effect of over 65% in size
An asterisk follows results filed as active; [ ] = remark or other dose. Unless noted, the call rests on the fitted dose curve; in most records, active means well fitted curve in the direction sought with a large enough effect; inconclusive means small, poorly fitted or top-dose-only effect, or another doubt; inactive means no such curve, though single readings can be large; an effect the other way counts as inactive or inconclusive. Unless noted, on the % scale 0 is the no-effect control and ±100 the full control effect.

Results for COc1ccc(-n2c(=O)c3c4c(sc3n(Cc3cc(=O)n5c(C)cccc5n3)c2=O)CCC4)c(OC)c1 ?
SNCA expr inh: -9%; SNCA viab count: inconclusive; IP6K1 inhibitor: -39*; IP6K1 inh cnf: -10%

What do the screens show for `Cn1ncc2c(NCCc3nnc(N)s3)nc(-c3ccncc3)nc21`?
HEK293 tox: -10%; FLuc inh: inactive; SNCA expr inh: 22%; SNCA viab count: -3%; IP6K1 inhibitor: 2; 3T3 cytotox: -30%

Results for COc1cccc(OC(=O)CSc2nnc(-c3ccc4c(c3)OCO4)o2)c1 ?
SNCA expr inh: inconclusive; SNCA viab count: 2%; IP6K1 inhibitor: -32*; IP6K1 inh cnf: inconclusive

What do the screens show for `Cc1ccc(NC(=O)NCc2c(-n3cccc3)sc3c2CCCC3)c(Cl)c1`?
SNCA expr inh: -17%; SNCA viab count: 0%; IP6K1 inhibitor: -27*; IP6K1 inh cnf: -20%

How did COc1ccc(C(=O)N[C@H]2[C@H](O)[C@H](O)C[C@@H]2c2ccc(C(F)(F)F)cc2)cc1 do in these assays?
HEK293 tox: -15%[172 µM]; FLuc inh: inactive; SNCA expr inh: -9%[87.6 µM]; SNCA viab count: inconclusive; IP6K1 inhibitor: 0; 3T3 cytotox: -8%[138 µM]

What do the screens show for `Cc1cccc(NC(=O)c2cc(-c3ccc[nH]3)n[nH]2)c1`?
HEK293 tox: -2%; FLuc inh: 2µM*; SNCA expr inh: 47%; SNCA viab count: 6%; IP6K1 inhibitor: -9; 3T3 cytotox: -19%; IP6K1 inh cnf: inconclusive

How did O=[S+]1([O-])NC2(CCCN(Cc3ccccc3)C2)CNc2ccccc21 (centres undefined) do in these assays?
HEK293 tox: inconclusive; FLuc inh: inactive; SNCA expr inh: -10%; SNCA viab count: 6%; IP6K1 inhibitor: 18; 3T3 cytotox: -21%

How did COc1ccc(CN2CCN(S(=O)(=O)c3ccccc3)CC2)c(OC)c1 do in these assays?
SNCA expr inh: -3%; SNCA viab count: -6%; IP6K1 inhibitor: -49*; IP6K1 inh cnf: -3%

Results for COCCN1CCNc2cc(Nc3cccc(N(C)C)c3)ncc2C1 ?
HEK293 tox: inconclusive; FLuc inh: inconclusive; SNCA expr inh: 166%[87.6 µM]; SNCA viab count: -9%[87.6 µM]; IP6K1 inhibitor: -6; 3T3 cytotox: inconclusive

How did COC(=O)c1c(NC(=O)COc2ccc(OC)cc2)sc2c1CCC(C)C2 (centres undefined) do in these assays?
SNCA expr inh: inconclusive; SNCA viab count: inconclusive; IP6K1 inhibitor: -38*; IP6K1 inh cnf: -12%

How did CCCS(=O)(=O)N1CC(=O)N(c2ccc(Cl)cc2)C(C)(C(=O)NC2CCCC2)C1 (centres undefined) do in these assays?
SNCA expr inh: -6%; SNCA viab count: -20%; IP6K1 inhibitor: 25

What do the screens show for `Cc1cn2nc(C(=O)NCc3ccccc3F)cc2c(N(C)Cc2ccccc2)n1`?
HEK293 tox: inconclusive; FLuc inh: inactive; SNCA expr inh: -30%; SNCA viab count: -1%; IP6K1 inhibitor: -6; 3T3 cytotox: inconclusive

What do the screens show for `CS(=O)(=O)c1cnc(NCCCc2ccccc2)nc1C1CCCNC1` (centres undefined)?
HEK293 tox: inconclusive; FLuc inh: inactive; SNCA expr inh: 11%; SNCA viab count: 1%; IP6K1 inhibitor: -3; 3T3 cytotox: inconclusive

Results for CCc1ccc(CNC(=O)C2(c3ccc(NC(=O)C(C)C)cc3)CCC2)cc1 ?
HEK293 tox: inconclusive; FLuc inh: inactive; SNCA expr inh: -22%; SNCA viab count: 1%; IP6K1 inhibitor: 11; 3T3 cytotox: -12%

How did Cn1cnc2c(F)c(Nc3ccc(Br)cc3F)c(C(=O)NOCCO)cc21 do in these assays?
SNCA expr inh: -3%; SNCA viab count: 4%; IP6K1 inhibitor: 12; IP6K1 inh cnf: -12%

How did N#Cc1c(O)c2c(-c3ccc(-c4ccccc4O)cc3)csc2[nH]c1=O do in these assays?
SNCA expr inh: 0%; SNCA viab count: -34%; IP6K1 inhibitor: -46*; IP6K1 inh cnf: inconclusive
